Shown are actives, neighbours in structure and some others; about 10% of the full set was active somewhere.
GPT2 inhibitor – Primary qHTS assay for inhibitors of Glutamate pyruvate transaminase 2 (GPT2). Alanine aminotransferase 2 (Homo sapiens), Q8TD30. Recombinant GPT2, coupled pyruvate oxidase/HRP Amplex Red fluorescence. Potency, µM (series often up to 57.7 µM), for inactives: at the top dose activity change, negative = inhibition, actives largely listed as inhibitors. 100,000 tested, 0.25% active. AID 1671188, 2021; further: on the % scale 0 is the no-effect control and ±100 the full control effect; nearly all actives have a fitted effect of over 60% in size
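Fluorescence read-out: pyruvate from GPT2 turnover coupled to pyruvate oxidase, HRP and Amplex Red (0.2mM ThPP, 0.2U/mL PO and HRP, 50uM Amplex final). Substrates 250uM a-KG, 2mM L-alanine; enzyme 10ng/uL; 30 min RT.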
NIH3T3 tox – Cytotoxic Profiling in NIH 3T3 Cell Line of Diverse Libraries Using Quantitative High-Throughput Screening; NIH 3T3 viability, CellTiter-Glo ATP luminescence, 48-72 h; Potency, µM (doses to about 96.7 µM), for the others: at the highest dose activity change, negative = cytotoxicity, actives largely listed as inhibitors; 94,000 tested, 4.3% active; further: on the % scale 0 is the no-effect control and ±100 the full control effect; nearly all actives have a fitted effect of over 55% in size
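ATP-dependent luminescence (CellTiter-Glo) served as the viability signal for NIH 3T3 cells treated with compound for 48 or 72 hr at 37 °C.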
Luciferase inh – Firefly luciferase inhibition profiling of diverse chemical library using quantitative high-throughput screening; purified P. pyralis luciferase, luminescence, biochemical; Luciferin 4-monooxygenase (Photinus pyralis), P08659; 76,000 tested, 2.5% active; Potency, µM (highest dose often 115 µM), most hits filed as inhibitors; further: on the % scale 0 is the no-effect control and ±100 the full control effect; nearly all actives have a fitted effect of over 65% in size
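Luminescence read by CCD imaging after purified firefly luciferase (10nM final) was added to substrate buffer holding 10uM D-luciferin and 10uM ATP, pH 7.5, pre-dosed with compound.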
NPR1 antag – Natriuretic polypeptide receptor (hNpr1) antagonism - Primary qHTS. Atrial natriuretic peptide receptor 1 (Homo sapiens), P16066. HEK293 hNpr1 GloSensor cGMP, ANP-stimulated luminescence. Potency, µM (titrated, usually from 46.3 µM), for the others: top-dose activity change, negative = inhibition, hits mostly inhibitors. 76,000 tested, 1.6% active. AID 1347048, 2019; calls by dose curve; further: on the % scale 0 is the no-effect control and ±100 the full control effect; nearly all actives have a fitted effect of over 60% in size
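HEK293 cells stably expressing human Npr1 and cGMP GloSensor pGS-40F, loaded 2 h with 2% GloSensor reagent, given compound 30 min at room temperature. Luminescence read before and 20 min after 0.1 nM hNppA.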
HEK293 tox – Cytotoxic Profiling in HEK 293 Cell Line of Diverse Libraries Using Quantitative High-Throughput Screening; HEK 293 viability, ATP luminescence (CellTiter-Glo), 48-72 h; 94,000 tested, 6.6% active; Potency, µM (doses to about 115 µM), without a hit: at the top dose activity change, negative = cytotoxicity, usual class: inhibitors; AID 1345083, 2018; further: on the % scale 0 is the no-effect control and ±100 the full control effect; nearly all actives have a fitted effect of over 60% in size
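Read-out: CellTiter-Glo ATP luminescence. Cells: HEK 293, 250 cells/well. Exposure: 48 or 72 hr, 37 degree Celsius.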
NPR1 antag cnf – Natriuretic polypeptide receptor (hNpr1) antagonism - Confirmation. shares compounds with NPR1 antag. HEK293 hNpr1 cGMP GloSensor luminescence, ANP-stimulated. Potency, µM (doses to about 57.6 µM), inactives show top-dose activity change, negative = inhibition, hits mostly inhibitors. 1,400 tested, 76% active; calls by dose curve; further: nearly all actives have a fitted effect of over 70% in size
Npr2 selectivity – Natriuretic polypeptide receptor (hNpr2) antagonism - Subtype selectivity assay; shares compounds with NPR1 antag; HEK293 hNpr2 GloSensor cGMP luminescence, CNP-stimulated; Potency, µM (highest dose often 57.6 µM), inactives show at the top dose activity change, negative = inhibition, hits mostly inhibitors; 1,400 tested, 67% active; calls by dose curve; further: nearly all actives have a fitted effect of over 70% in size
FLuc inh counter – Natriuretic polypeptide receptor (hNpr1) antagonism - Confirmation firefly luciferase (FLuc) inhibition counterscreen; AID 1347047, 2019; Potency, µM (doses to about 57.6 µM), inactives show at the top dose activity change, negative = inhibition, most hits filed as inhibitors; purified FLuc enzyme, luminescence, Km substrate; 1,400 tested, 0.7% active; shares compounds with NPR1 antag; further: 0% is about no effect
GloSensor ctrl – Natriuretic polypeptide receptor (hNpr1) antagonism - Counterscreen GloSensor control cell line | shares compounds with NPR1 antag | HEK293 GloSensor cGMP, SNP-stimulated, luminescence | Potency, µM (series often up to 57.6 µM), without a hit: at the highest dose activity change, negative = inhibition, usual class: inhibitors | 1,400 tested, 69% active; calls by dose curve; further: on the % scale 0 is the no-effect control and ±100 the full control effect; nearly all actives have a fitted effect of over 70% in size
The depositor's hits bear a star; i = inactive; ? = inconclusive; . = no result given; [ ] = dose if it differs, or a comment. Unless noted, the call rests on the fitted dose curve; in most records, active means well fitted curve in the direction sought with a large enough effect; inconclusive means small, poorly fitted or top-dose-only effect, or another doubt; inactive means no such curve, though single readings can be large; an effect the other way counts as inactive or inconclusive. Potency means the concentration at half of the fitted maximal effect.

SMILES	GPT2 inhibitor	NIH3T3 tox	Luciferase inh	NPR1 antag	HEK293 tox	NPR1 antag cnf	Npr2 selectivity	FLuc inh counter	GloSensor ctrl
CC(C)S(=O)(=O)N1CC(Oc2ccc(-c3noc(-c4cccnc4)n3)cc2)C1	-11%	-24%	i	1.4µM*	?	22µM*	?	-14%	22µM*
COc1ccc(NC(=O)[C@H]2CN(Cc3ccccc3)C[C@H]2C(=O)O)cn1	?	3%	i	1%	-12%	.	.	.	.
COC(=O)c1ccc(NC(=O)N2CC(Oc3cccc(-c4nc(C)no4)c3)C2)cc1	-16%	?	i	13µM*	?	24µM*	24µM*	-1%	24µM*
COc1cccc(F)c1-c1ccc2c(n1)c(=O)ncn2Cc1ccccc1	0%[88.5 µM]	?	i	-1%[70.6 µM]	2%[172 µM]	.	.	.	.
COc1ccccc1C(=O)N1CC(Oc2ccc(-c3nc(-c4ccccc4)no3)cc2)C1	i	?	i	11µM*	?	24µM*	24µM*	-25%	22µM*
Cn1cccc1CN1CCn2c(nn(-c3ccc(Cl)cc3)c2=O)C1	i	?	.	.	?	?	?	14µM*	?
COc1ccc(C(CC(=O)NCc2ccccc2)c2c[nH]c3ccccc23)cc1OC (centres undefined)	?	-12%	i	-9%	3%	.	.	.	.
COCCNC(=O)c1ccc2c(c1)NC(C)(COc1ccc(OC)cc1)CO2 (centres undefined)	3%[88.5 µM]	?	i	-19%[70.6 µM]	?	.	.	.	.
CC1=NS(=O)(=O)N(C)C=C1C(=O)OCc1noc(-c2ccccc2C)n1	i	?	i	10µM*	?	11µM*	17µM*	-11%	11µM*
O=C(CCC1CCCC1)N1CCC2(CC1)CC(N(Cc1ccc(F)cc1)C1CC1)CCO2 (centres undefined)	i	?	i	3%	?	.	.	.	.
CN(C)c1cc(N2CCCC(NC(=O)CCc3ccccc3)C2)ncn1 (centres undefined)	-38%	-4%	i	-1%	2%	.	.	.	.
COc1ccc(C(=O)N[C@H]2CO[C@H]3[C@@H]2OC[C@@H]3n2cc(-c3ccccc3)nn2)cc1	i	?	i	-29%[70.6 µM]	?	.	.	.	.
O=C(CCC1CCCC1)N1CCC(c2noc(COc3ccc(F)cc3)n2)C1 (centres undefined)	-8%	?	i	10µM*	45µM*	11µM*	15µM*	-7%	9.7µM*
CCOc1cc2c(cn1)NCCN(Cc1ccc3[nH]ccc3c1)C2	4%[88.5 µM]	-23%[138 µM]	i	3%[70.6 µM]	?	.	.	.	.
CC(C)c1ccc(CC(=O)N2CCCc3ncc(C(=O)Nc4ccccc4)cc32)cc1	0%[88.5 µM]	28µM*	i	3.5µM*	28µM*	5.6µM*	6.3µM*	3%[86.2 µM]	5µM*

Compound activity: PubChem, National Center for Advancing Translational Sciences (NCATS)
